Screens as filed in PubChem BioAssay.
An excerpt weighted towards active compounds, which were near 4.6% of everything screened.
TRHR enhancer: TRH receptor (human) allosteric enhancement. P34981. TRHR cells, fluo-8 calcium fluorescence, EC20 TRH enhancement. enhancement, % at 2 µM. 360,000 tested, 0.66% active. AID 493056; in the data active = enhancement above about 30%; also: 0% is about no effect
Target sequence (P34981 whole entry, looked up): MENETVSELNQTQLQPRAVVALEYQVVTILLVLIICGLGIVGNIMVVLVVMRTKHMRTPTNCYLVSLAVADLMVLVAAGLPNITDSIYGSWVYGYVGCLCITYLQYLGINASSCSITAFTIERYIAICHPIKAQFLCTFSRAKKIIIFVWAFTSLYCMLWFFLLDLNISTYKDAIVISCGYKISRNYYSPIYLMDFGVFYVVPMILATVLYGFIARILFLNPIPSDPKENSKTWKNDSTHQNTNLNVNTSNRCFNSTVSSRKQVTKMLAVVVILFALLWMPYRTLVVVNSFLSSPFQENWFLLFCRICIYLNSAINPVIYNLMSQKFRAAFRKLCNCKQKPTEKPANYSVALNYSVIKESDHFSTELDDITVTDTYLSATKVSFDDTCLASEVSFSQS
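TRHR-expressing cells loaded with fluo-8 calcium dye were read kinetically (ex 480/em 530) during compound addition, then stimulated with an EC20 of TRH (10 nM final). Enhancement of the Gq-mediated intracellular calcium response was scored.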
D1 agonist: agonists of human D1 dopamine receptor; activation, % at 2 µM; HEK293 T-REx D1 cells, calcium flux, agonist mode; 360,000 tested, 1% active; AID 504660; also: 0% is about no effect
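Tetracycline-induced HEK293 TREx D1 cells, force-coupled to calcium signalling, were dye-loaded with a no-wash calcium kit. Compound was pin-added after a 10 s baseline. Fluorescence was read kinetically at 1 cycle/s for 180 s, with calcium rises flagged as agonism.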
TRHR agonist: activates the human TRH receptor; activation, % at 2 µM; P34981; AID 493084; TRHR cells, calcium flux fluo-8, FDSS agonist mode; 360,000 tested, 0.18% active; also: 0% is about no effect
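Fluo-8-loaded TRHR cells; 10 s baseline, compound added, kinetic Ca2+ fluorescence read 1/s, agonist mode.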
D1 potentiator: enhances dopamine response at the human D1 receptor; P21728; HEK293 TREx D1 cells, calcium flux, dopamine EC20 potentiation; potentiation, % at 10 µM; 360,000 tested, 0.036% active; AID 504651; in the data active = potentiation above about 30%; also: 0% is about no effect
D1 antagonist: antagonists of human D1 dopamine receptor | P21728 | HEK293 TREx D1 cells, calcium flux, dopamine EC80; stronger effect = lower value | activity change, negative = inhibition, % at 10 µM | 360,000 tested, 3.2% active | AID 504652; in the data active = activity change below about -30%; also: % is scaled to controls: 0 for no effect and ±100 for the full control effect
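Tetracycline-induced HEK293 T-REx cells with force-coupled D1 receptor were loaded with a no-wash calcium dye. Compound was added after a 10 s baseline and read kinetically for 180 s; EC80 dopamine was then added and calcium flux followed another 180 s.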
The depositor's hits bear a star; . = no result shown. Rule as the data show it, unless noted: active = activation above about 30%; inactive = the rest.

SMILES	TRHR enhancer	D1 agonist	TRHR agonist	D1 potentiator	D1 antagonist
CC(=O)c1ccc(NC(=S)NCCc2cccc(Cl)c2)cc1	-1	22	1	-6	-37*
COc1ccccc1CNCC(O)Cn1c2ccccc2c2ccccc21 (stereo unspecified)	13	90*	6	-5	-10
CCCCCNC(=O)c1cc(S(=O)(=O)N2CCCCC2)ccc1F	-5	2	-1	-2	-62*
COc1ccc(C2CC(Cn3cc(C#N)c(=O)n(C)c3=O)ON2C)cc1 (stereo unspecified)	14	0	0	-8	-34*
Cc1nn(CC(=O)NCc2ccc(OC(C)C)cc2)c(=O)c2c(C)n(-c3ccc(Cl)cc3)nc12	-14	1	-1	-1	1
CCOC(=O)c1nc(NCc2ccc(Cl)cc2)c2c(C)noc2n1	0	2	-1	-1	-49*
O=C(NC1CCCc2c1cnn2-c1ccccc1F)c1ccccn1 (stereo unspecified)	5	11	-1	-3	-38*
COc1cccc(CNC(=O)C2=C(C)C(=O)OC23CCN(C(C)=O)CC3)c1OC	-6	-1	1	-1	5
Cc1c(CCO)c(=O)[nH]n1C(=O)c1ccc(F)cc1	2	1	0	-9	-31*
Cc1ccc(NC(=S)NC2CCCCC2)cc1S(=O)(=O)N(C)C	-1	28	0	-8	-34*
O=S(=O)(/N=C(/Nc1ccccc1F)c1ccccc1)c1ccccc1	-4	2	0	-4	0
CCOC(=O)c1cccc(NC(=O)c2cc(-c3ccc(Cl)s3)nc3ccccc23)c1	1	5	2	0	-15
CC(=O)Oc1ccc(C(=O)Nc2ccc(S(=O)(=O)N3CCOCC3)cc2)cc1	41*	6	1	1	-90*
CCOC(=O)N1CCN(Cc2nc3cc(NC(=O)C(C)C)ccc3n2C(C)C)CC1	5	3	-2	0	-25
Cc1nn(C)c(Cl)c1NC(=O)OCc1ccc(F)cc1	8	27	-1	-10	-61*
CN(Cc1ccccc1)C(=O)c1ccc(NC(=O)Cc2cccc(NC(=O)C3CCCN(C(=O)CCc4ccccc4)C3)c2)cc1 (stereo unspecified)	0	8	1	-4	-33*
CCOc1ccccc1NC(=O)C(=O)NCCc1sc2nc(-c3ccc(OC)cc3)nn2c1C	9	4	0	-1	.
O=C(COc1ccc2c3c(c(=O)oc2c1)CCCC3)NCCN1CCOCC1	13	2	0	-3	-12
O=C(CC1=NCCNC(c2ccccc2)C1)c1ccccc1O (stereo unspecified)	-11	3	-1	-9	-41*
Cc1ccc(Nc2nnc(C3C(=O)N(C)C4(C)CC3c3cc(Br)ccc3O4)s2)cc1 (stereo unspecified)	3	36*	0	9	8
CCc1c(C)nc(SCc2nc(-c3ccccc3C)no2)[nH]c1=O	-1	12	0	-4	-12
CCN(CC(=O)NCc1ccc(F)cc1)C(=O)/C=C/c1cccs1	38*	0	-1	0	5
CCc1ccc(C(=O)CC2(O)C(=O)N(CCc3ccccc3)c3ccc(Cl)cc32)cc1 (stereo unspecified)	-3	13	3	-1	-3
Cc1ncc(CN2CCCC(C(=O)Nc3ccc(-c4cccc(F)c4)cc3)C2)cn1 (stereo unspecified)	-5	29	0	-2	-33*
COCCNC(=O)c1c(NC(=O)Cc2coc3cc(C)ccc23)sc2c1CCCC2	8	1	0	2	-1
SMILES	TRHR enhancer	D1 agonist	TRHR agonist	D1 potentiator	D1 antagonist
CCSc1ccccc1C(=O)N1CCN(c2nc3ccccc3s2)CC1	6	31*	-1	8	.
CC(C)C[C@H](NC(=O)c1nc[nH]c1C(=O)NC(c1ccccc1)c1ccccc1)C(=O)OC(C)(C)C	-12	11	0	-5	-33*
CC(=O)N1CCC(N(C(=O)Nc2ccc(C)c(F)c2)C(C)C)CC1	-1	-2	0	2	-48*
O=C(CSc1nnc(CNc2ccc(Cl)cc2)n1Cc1ccccc1)NCc1ccco1	-5	6	4	0	-32*
O=C(NC1CC(=O)N(c2ccc(F)cc2)C1)C(c1ccccc1)c1ccccc1 (stereo unspecified)	-6	7	0	-2	.
N#Cc1ccccc1NC(=S)NC(=O)C1CCC1	0	2	0	0	-3
COc1ccc(CCNC(=O)C(=O)NCC2OCCN2S(=O)(=O)c2ccc3c(c2)OCCO3)cc1 (stereo unspecified)	9	0	0	4	10
